Where “and” joins values, the source holds several entries; their conditions need not be identical. Equal values may be shown once. Records with an inconclusive call do not appear. Where a call stands in place of a potency, no number is given. Calls of active or inactive are those of the source. Unless noted, calls come from the whole dose curve; as a rule, active = well fitted curve in the direction sought with a large enough effect; inconclusive = small, poorly fitted or top-dose-only effect, or another doubt; inactive = no such curve, though single readings can be large; an effect the other way counts as inactive or inconclusive.
Assays:
[1] = biological target: Glutathione peroxidase 1 (Homo sapiens) (UniProt P07203); assay: Primary qHTS Assay for Inhibitors of Recombinant Selenoprotein Glutathione Peroxidase 1 (GPX1) (AID 1845191); note: nearly all actives have a fitted effect of over 65% in size; note: potency is the fitted concentration of half-maximal effect
Summary of the method: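 10 nM GPX1 + cpd, 30 min RT; start w/ 1 mM GSH, 0.5 mM cumene hydroperoxide, 0.5 mM NADPH, 100 nM GR, 0.01% BSA; buffer 50 mM Tris-HCl pH 7.5, 2 mM EDTA, 150 mM NaCl; Fl 340/450, 0 & 15 min.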

[2] = biological target: Phospholipid hydroperoxide glutathione peroxidase GPX4 (Homo sapiens) (UniProt P36969); assay: Primary qHTS Assay for Inhibitors of Recombinant Selenoprotein Glutathione Peroxidase 4 (GPX4) (AID 1845192); note: nearly all actives have a fitted effect of over 65% in size; note: potency is the fitted concentration of half-maximal effect
Summary of the method: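 NADPH consumption, followed by fluorescence at 340/450 nm between 0 and 15 min, reports GPX4 activity via coupled glutathione reductase (100 nM). Enzyme 200 nM was pre-exposed to compound 30 min; 0.5 mM cumene hydroperoxide and 1 mM GSH served as substrates.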

[3] = biological target: Luciferin 4-monooxygenase (Photinus pyralis) (UniProt P08659); assay: Primary firefly luciferase (FLuc) qHTS assay for identification of artifact compounds. (AID 1845220); note: nearly all actives have a fitted effect of over 60% in size
Summary of the method: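 Compounds sat 15 min at room temperature with 10 uM luciferin and 10 uM ATP (pH 7.6 Tris acetate). Firefly luciferase (10 nM final) was then added, and luminescence was read 5 min later. Data normalized to no-enzyme and DMSO controls were Hill-fitted.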

[4] = Primary fluorescence-based thiol-reactive (MSTI) qHTS assay for identification of artifact compounds. (AID 1845221); note: nearly all actives have a fitted effect of over 65% in size; note: potency is the fitted concentration of half-maximal effect
Summary of the method: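 MSTI probe at 4 uM final in 2% DMSO/PBS pH 7.4; compounds, 1 h at room temperature in dark. Fluorescence Ex/Em 525/598 nm, normalised to Acetyl-MSTI and MSTI, fitted to 4-parameter Hill.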

[5] = tested on: Nanoluciferase (engineered Oplophorus gracilirostris luciferase); assay: Primary Nanoluciferase (NLuc) qHTS assay for identification of artifact compounds. (AID 1845222); note: series mostly up to about 54 µM
Summary of the method: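 Luminescence from secreted NLuc (filtered, 1:55-diluted S16 cell medium) read 5 min after Nano-Glo substrate; compounds preincubated 15 min, RT. Hill fits of inhibition normalized to DMSO and no-enzyme.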

[6] = Primary redox qHTS assay for identification of artifact compounds. (AID 1845223)
Summary of the method: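 Amplex Red (25 uM) and HRP (250 mU/mL) in HBSS, with compounds for 15 min, then 250 uM DTT for 30 min, room temperature, dark. Fluorescence 525/598 nm read; normalized to DMSO and 10 uM DA3003; Hill fit.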

[7] = qHTS drug screen for cell cycle checkpoint inhibitors in PARPi-resistant BRCA-mutant ovarian cancer cell lines. (AID 1963452; calls by dose curve; note: potency is the fitted concentration of half-maximal effect); conditions: PEO1/OlaR viability, CellTiter-Glo luminescence, 96 h; for Z-AUC: stronger effect = lower value
Summary of the method: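 PEO1, PEO4 and PEO1/OlaR ovarian cancer cells, 600 per well, exposed 96 h at 37C to a dilution series. Viability read by CellTiter-Glo luminescence, normalized to DMSO and empty wells; activity summarized as Z-AUC.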

[8] = measured here: PEO1 parental Z-AUC

Chain of Phospholipid hydroperoxide glutathione peroxidase GPX4 (Homo sapiens) (P36969 whole entry, looked up): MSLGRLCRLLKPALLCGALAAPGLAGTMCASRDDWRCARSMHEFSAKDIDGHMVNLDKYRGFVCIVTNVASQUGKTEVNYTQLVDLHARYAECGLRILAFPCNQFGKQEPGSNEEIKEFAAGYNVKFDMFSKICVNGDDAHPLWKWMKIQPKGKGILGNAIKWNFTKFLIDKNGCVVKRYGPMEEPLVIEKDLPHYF
Chain of Glutathione peroxidase 1 (Homo sapiens) (P07203 whole entry, looked up): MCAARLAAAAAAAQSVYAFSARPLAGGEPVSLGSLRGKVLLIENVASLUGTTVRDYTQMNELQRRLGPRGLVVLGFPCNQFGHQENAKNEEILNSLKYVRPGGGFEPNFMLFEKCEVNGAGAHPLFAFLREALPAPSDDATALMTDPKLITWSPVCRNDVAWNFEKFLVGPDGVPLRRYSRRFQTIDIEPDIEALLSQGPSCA

CCn1c(=O)c(-c2ccn[nH]2)cc2c(C)nc(N)nc21
Potency [1]: 4.09 µM (active) | Potency [2]: 2.55 µM (active) | Potency [3]: inactive | Potency [4]: inactive | Potency [5]: inactive | Potency [6]: inactive | Z-AUC [7]: -0.643 (inactive) | Z-AUC [7, 8]: -0.106 | Z-AUC ([7]; measured here: PEO4 Z-AUC): -0.63

C[C@H]1Oc2cc(cnc2N)-c2c(nn(C)c2C#N)CN(C)C(=O)c2ccc(F)cc21
Potency [1]: inactive | Potency [2]: inactive | Potency [3]: inactive | Potency [4]: inactive | Potency [5]: inactive | Potency [6]: inactive | Z-AUC [7]: 0.784 (inactive) and 2.21 (inactive) | Z-AUC [7, 8]: -0.00425 and 0.761 | Z-AUC ([7]; measured here: PEO4 Z-AUC): -0.356 and 0.596

COCCOc1ccc(N2CCN(CCn3ncc4c3nc(N)n3nc(-c5ccco5)nc43)CC2)cc1
Potency [1]: inactive | Potency [2]: inactive | Potency [3]: inactive | Potency [4]: inactive | Potency [5]: inactive | Potency [6]: inactive | Z-AUC [7]: -0.648 (inactive) | Z-AUC [7, 8]: -0.346 | Z-AUC ([7]; measured here: PEO4 Z-AUC): -0.723

CC(O)c1cc(C(=O)N[C@@H](C)Cn2ccc(-c3ccc(C#N)c(Cl)c3)n2)n[nH]1 (some centres not stated)
Potency [1]: inactive | Potency [2]: inactive | Potency [3]: inactive | Potency [4]: inactive | Potency [5]: inactive | Potency [6]: inactive | Z-AUC [7]: -0.266 (inactive) | Z-AUC [7, 8]: -0.668 | Z-AUC ([7]; measured here: PEO4 Z-AUC): -0.279

Cc1[nH]nc(C(F)(F)F)c1Cc1sc2c(c1C(=O)N1C[C@](C)(O)CO1)c(=O)n(C)c(=O)n2C(C)C
Potency [1]: inactive | Potency [2]: inactive | Potency [3]: inactive | Potency [4]: inactive | Potency [5]: inactive | Potency [6]: inactive | Z-AUC [7]: 0.988 (inactive) | Z-AUC [7, 8]: 0.611 | Z-AUC ([7]; measured here: PEO4 Z-AUC): 0.623

NC(=O)[C@H]1CCS[C@@H]2C[C@]3(CCCN3C(=O)Cc3ccc(NC(=O)COc4ccc(Cl)cc4Cl)cc3)C(=O)N12
Potency [1]: inactive | Potency [2]: inactive | Potency [3]: inactive | Potency [4]: inactive | Potency [5]: inactive | Potency [6]: inactive | Z-AUC [7]: -0.482 (inactive) | Z-AUC [7, 8]: 0.014 | Z-AUC ([7]; measured here: PEO4 Z-AUC): 0.0247

Cc1cc(Nc2cc(N3CCN(C)CC3)nc(/C=C/c3ccccc3)n2)n[nH]1
Potency [1]: inactive | Potency [2]: inactive | Potency [3]: inactive | Potency [4]: inactive | Potency [5]: inactive | Potency [6]: inactive | Potency [7]: 0.49 µM (active) | Z-AUC [7, 8]: -1.58 | Z-AUC ([7]; measured here: PEO4 Z-AUC): -1.32

COC(=O)N(C)c1c(N)nc(-c2nn(Cc3ccccc3F)c3ncccc23)nc1N
Potency [1]: inactive | Potency [2]: inactive | Potency [3]: inactive | Potency [4]: inactive | Potency [5]: inactive | Potency [6]: inactive | Z-AUC [7]: 0.294 (inactive) | Z-AUC [7, 8]: 0.888 | Z-AUC ([7]; measured here: PEO4 Z-AUC): 0.894

CC[C@]12C=CCN3CC[C@@]4(c5cc([C@@]6(C(=O)OC)C[C@H]7C[C@@H](C(C)(F)F)CN(Cc8c6[nH]c6ccccc86)C7)c(OC)cc5N(C)[C@H]4[C@@](O)(C(=O)OC)[C@@H]1OC(C)=O)[C@@H]32
Potency [1]: inactive | Potency [2]: inactive | Potency [3]: inactive | Potency [4]: inactive | Potency [5]: inactive | Potency [6]: inactive | Z-AUC [7]: -2.08 (inactive) and -1.5 (inactive) | Z-AUC [7, 8]: -0.895 and -0.96 | Z-AUC ([7]; measured here: PEO4 Z-AUC): -1.63 and -1.07

Cc1c(C(=O)N2CCOc3ccc(-c4ccc(N)nc4)cc3C2)ccc(S(C)(=O)=O)c1F
Potency [1]: inactive | Potency [2]: inactive | Potency [3]: inactive | Potency [4]: inactive | Potency [5]: inactive | Potency [6]: inactive | Z-AUC [7]: 0.331 (inactive) | Z-AUC [7, 8]: 0.561 | Z-AUC ([7]; measured here: PEO4 Z-AUC): 0.378

Cc1cc(OCc2nnc(SC3CCCC3)n2-c2cccnc2)ccc1-c1ccc(S(C)(=O)=O)cc1
Potency [1]: inactive | Potency [2]: inactive | Potency [3]: inactive | Potency [4]: inactive | Potency [5]: inactive | Potency [6]: inactive | Z-AUC [7]: -1.33 (inactive) | Z-AUC [7, 8]: -3 | Z-AUC ([7]; measured here: PEO4 Z-AUC): -2.2

C=C1C(=O)O[C@H]2[C@H]1CC/C(C)=C/CC[C@@]1(C)O[C@@H]21
Potency [1]: inactive | Potency [2]: inactive | Potency [3]: inactive | Potency [4]: inactive | Potency [5]: inactive | Potency [6]: inactive | Z-AUC [7]: 1.08 (inactive) | Z-AUC [7, 8]: 0.881 | Z-AUC ([7]; measured here: PEO4 Z-AUC): 0.819

CC#CC(=O)N1CCC[C@H]1c1nc(-c2ccc(C(=O)Nc3ccccn3)cc2)c2c(N)nccn12
Potency [1]: inactive | Potency [2]: inactive | Potency [3]: inactive | Potency [4]: inactive | Potency [5]: inactive | Potency [6]: inactive | Z-AUC [7]: -0.264 (inactive) | Z-AUC [7, 8]: 0.632 | Z-AUC ([7]; measured here: PEO4 Z-AUC): 0.342

O=C(NCc1cccc(O)c1)Nc1nc(-c2ccncc2)cs1
Potency [1]: inactive | Potency [2]: inactive | Potency [3]: inactive | Potency [4]: inactive | Potency [5]: inactive | Potency [6]: inactive | Z-AUC [7]: -0.136 (inactive) | Z-AUC [7, 8]: 0.195 | Z-AUC ([7]; measured here: PEO4 Z-AUC): -0.295

CCS(=O)(=O)N1CCN(c2ccc(Nc3ncc(C(N)=O)c(NC4CC4)n3)cc2)CC1
Potency [1]: inactive | Potency [2]: inactive | Potency [3]: inactive | Potency [4]: 2.99 µM (active) | Potency [5]: inactive | Potency [6]: inactive | Z-AUC [7]: 0.319 (inactive) | Z-AUC [7, 8]: -0.223 | Z-AUC ([7]; measured here: PEO4 Z-AUC): -0.0452

C=CC(=O)Nc1cccc(Nc2nc(Nc3ccc(N4CCN(C(C)=O)CC4)cc3OC)ncc2C(F)(F)F)c1
Potency [1]: inactive | Potency [2]: inactive | Potency [3]: inactive | Potency [4]: 2.99 µM (active) | Potency [5]: inactive | Z-AUC [7]: -0.226 (inactive) | Z-AUC [7, 8]: 0.717 | Z-AUC ([7]; measured here: PEO4 Z-AUC): -0.058

COc1cc2ncnc(Nc3ccc(F)c(Cl)c3)c2cc1NC(=O)/C=C/CN1CCCCC1
Potency [1]: inactive | Potency [2]: inactive | Potency [3]: inactive | Potency [4]: inactive | Potency [5]: inactive | Potency [6]: inactive | Potency [7]: 6.92 µM (active) | Z-AUC [7, 8]: -1.17 | Z-AUC ([7]; measured here: PEO4 Z-AUC): -1.24

— PubChem BioAssay (NCATS)
